Test results: PubChem BioAssay AID624151 (Broad Institute, 2012)
The campaign covered roughly 28,000 compounds. About 410 (1.5%) were called active. For the sample, actives were picked, then their nearest neighbours and some compounds at random. A number with no mark means an inactive call. No stated cut-off is given here; in the data, active means activation above about 52%; inconclusive means no clear call, values can overlap the other calls; inactive means below that.

Test: mutant p53 pathway re-activators, primary screen, cell-based, SW480, luciferase, single point, HTS (AID 624151)
Conditions: SW480 PUMA-promoter luciferase, p53 mutant reactivation; at 9.98 µM; stronger effect = higher value

SMILES	activation
COc1ccc(S(=O)(=O)N(C)CC(=O)Nc2ccc3c(c2)OCCO3)cc1OC	-12.9%
Cc1ccccc1-c1ccc2c(c1)O[C@@H](CN(C)C(=O)Nc1ccc(F)cc1)[C@H](C)CN([C@@H](C)CO)S2(=O)=O	-36.4%
Cc1[nH]c2ccccc2c1C(=O)CSc1ccc2ccccc2n1	-16.4%
COc1ccc(NC(=O)CSc2nnnn2C)cc1Cl	47.7%
Cc1ccc(C)c(OCC(=O)Nc2ccccc2C#N)c1	121% (active)
Cc1cc2oc(C(=O)Nc3sc4c(c3C(=O)NCc3ccco3)CCC4)c(C)c2cc1C	-5.36%
Cc1ccc2nc(-c3ccc(Cl)c(NC(=O)COc4ccc(Br)cc4)c3)oc2c1	91.4% (active)
CC(C)CC#Cc1cnc2c(c1)C(=O)N([C@@H](C)CO)C[C@H](C)[C@@H](CN(C)Cc1ccccc1C(=O)O)O2	-10.9%
CN(CC(=O)Nc1ccccc1C#N)S(=O)(=O)c1ccc2ccccc2c1	0.461%
Cc1cc(=O)[nH]c(SCCCOc2ccccc2-c2ccccc2)n1	-15.4%
COc1ccc(C(=O)CSc2nnc(-c3cccc(C)c3)n2-c2ccccc2)cc1	-17.1%
C[C@@H]1CN([C@H](C)CO)C(=O)c2c(c3ccccc3n2C)-c2ccccc2CO[C@@H]1CN(C)C(=O)Nc1ccccc1	10.9%
Cc1sc2ncnc(SCC(=O)Nc3ccccc3)c2c1-c1ccccc1	-11.3%
C[C@@H]1CN([C@H](C)CO)C(=O)c2cc(C#CC3(O)CCCC3)cnc2O[C@H]1CN(C)C(=O)C1CCC1	15%
O=C(NCc1ccco1)C1CCCN(S(=O)(=O)c2ccccc2)C1 (stereo unspecified)	-15.8%
C[C@@H]1CN([C@H](C)CO)C(=O)c2cc(-c3cncnc3)cnc2O[C@@H]1CN(C)Cc1ccc(Oc2ccccc2)cc1	9.54%
O=C(C[C@H]1C[C@@H]2c3cc(NS(=O)(=O)c4ccc(F)cc4)ccc3O[C@@H]2[C@@H](CO)O1)NCc1cccc(F)c1	-7.78%
COc1ccc(-c2nnc(SCC(=O)Nc3cccc(SC)c3)n2C)cc1	-10.6%
O=C(NCc1ccccn1)C(=O)Nc1cccc(Cl)c1Cl	63.9% (active)
Cc1ccc(S(=O)(=O)Nc2ccc3c(c2)C(=O)N([C@H](C)CO)C[C@@H](C)[C@H](CN(C)S(=O)(=O)c2ccc(C)cc2)OCCCC[C@@H](C)O3)cc1	-37.2%
COc1ccc(C#Cc2cnc3c(c2)C(=O)N([C@H](C)CO)C[C@H](C)[C@@H](CN(C)C)O3)cc1	0.282%
COCCNC(=O)C[C@@H]1C[C@@H]2c3cc(NC(=O)Nc4ccc(C(F)(F)F)cc4)ccc3O[C@@H]2[C@@H](CO)O1	11.3%
O=C(CSc1nnc(-c2ccco2)n1-c1ccccc1)Nc1ccc(F)cc1	7.08%
Cc1cc([N+](=O)[O-])nn1CC(=O)NC(C)C	-1.03%
Cc1ccc(NC(=O)CCCN2C(=O)c3ccccc3C2=O)cc1	11.8%
Cc1cccc(NC(=O)CSc2nnc3c4ccccc4nc(-c4ccccc4)n23)c1	13.8%

SMILES	activation
CCOc1ccc2c(=O)c(Oc3ccccc3Br)coc2c1	53.9% (active)
O=C(C[C@H]1C[C@@H]2c3cc(NC(=O)c4ccc5c(c4)OCO5)ccc3O[C@@H]2[C@@H](CO)O1)NCCN1CCCCC1	13.6%
C[C@@H]1CN([C@@H](C)CO)S(=O)(=O)c2ccc(-c3cccc(C#N)c3)cc2O[C@@H]1CN(C)Cc1cccc(F)c1	-25.7%
Cc1ccc(C(C)C)cc1OCC(O)Cn1cnc2ccccc21 (stereo unspecified)	-15.4%
C[C@@H]1CN([C@@H](C)CO)S(=O)(=O)c2ccc(/C=C/c3ccccc3)cc2O[C@@H]1CN(C)C(=O)Nc1cc(F)ccc1F	-25.7%
O=C(CC(C(=O)O)N1CCNCC1)Nc1cccc(Cl)c1 (stereo unspecified)	13.8%
Cc1ccc(S(=O)(=O)c2nc(-c3cccs3)oc2NCc2cccnc2)cc1	-4.49%
CCCNC(=O)C[C@H]1C[C@@H]2c3cc(NS(=O)(=O)c4cccc(OC)c4)ccc3O[C@@H]2[C@@H](CO)O1	9.83%
O=C(CSc1nnc(-c2ccc(Br)cc2)o1)Nc1ccc2ccccc2c1	-20.7%
O=C(c1ccccc1Br)N1CCN(c2ccc([N+](=O)[O-])c(NCc3cccnc3)c2)CC1	1.31%
COc1ccc(NC(=O)CSc2nncc3ccccc23)c([N+](=O)[O-])c1	4.65%
O=C(C[C@@H]1C[C@H]2c3cc(NC(=O)NC4CCCC4)ccc3O[C@H]2[C@H](CO)O1)NCc1cc(F)ccc1F	-2.6%
C[C@@H]1CN([C@H](C)CO)S(=O)(=O)c2ccc(C#C[C@@H](C)O)cc2O[C@H]1CN(C)C(=O)CC1CC1	0.298%
COc1ccc(NC(=O)C(=O)NCC(=O)Nc2cccc(C(F)(F)F)c2)cc1	3.32%
COCC#Cc1ccc2c(c1)O[C@H](CN(C)Cc1ccc3c(c1)OCO3)[C@H](C)CN([C@H](C)CO)S2(=O)=O	12.5%
Cc1ccc2nc(-c3ccncc3)cc(C(=O)NCc3ccccn3)c2c1	-3.82%
C/C=C/c1ccc2c(c1)O[C@H](CN(C)Cc1cccc(F)c1)[C@H](C)CN([C@H](C)CO)S2(=O)=O	-12.7%
Cc1cc(C)c2oc(-c3ccc(C)c(NC(=O)COc4ccccc4C)c3)nc2c1	-4.75%
Cc1ccc([N+](=O)[O-])cc1NC(=O)CSC1=NCCS1	-5.18%
Cc1cccc(NC(=O)CSc2nc3c(cc2C#N)CCCCC3)c1	90.8% (active)
COc1cccc2cc(C(=O)C3C(=O)C(=O)N(CCN4CCOCC4)C3c3ccc(F)cc3)oc12 (stereo unspecified)	4.69%
O=C(CSc1nnc(-c2ccccc2F)n1-c1ccccc1)Nc1ccc(Br)cc1	-2.35%
COc1ccc(NC(=O)N(C)C[C@H]2Oc3cc(-c4ccncc4)ccc3S(=O)(=O)N([C@H](C)CO)C[C@H]2C)cc1	-12.4%
COc1ccc(OC(C)C(=O)Nc2cccnc2)cc1 (stereo unspecified)	-3.84%
CS(=O)(=O)N(CC(=O)Nc1cc(C(F)(F)F)ccc1Cl)c1ccccc1Br	-13.9%
N#Cc1c(NC(=O)CCn2cnc3ccccc3c2=O)sc2c1CCCC2	4.75%

SMILES	activation
CC(=O)c1cccc(NC(=O)C(C)N(c2ccc(C)cc2)S(C)(=O)=O)c1 (stereo unspecified)	0.89%
COc1ccc(OC)c(S(=O)(=O)N(C)CC(=O)Nc2cccc(Cl)c2C)c1	-5.43%
Cc1cccc(N(CC(=O)Nc2cccc([N+](=O)[O-])c2)S(C)(=O)=O)c1C	-1.11%
CCCNC(=O)N(C)C[C@@H]1Oc2ncc(-c3ccccc3F)cc2C(=O)N([C@@H](C)CO)C[C@H]1C	16.1%
C[C@@H]1CN([C@H](C)CO)C(=O)c2cc(-c3ccc(C#N)cc3)cnc2O[C@@H]1CN(C)CC1CC1	-0.916%
C[C@@H]1CN([C@H](C)CO)S(=O)(=O)c2ccc(-c3cncnc3)cc2O[C@H]1CN(C)C(=O)Cc1ccccc1	-1.41%
COc1ccc(NC(=O)CSC2CC(=O)N(c3ccc(F)cc3)C2=O)cc1 (stereo unspecified)	-1.05%
CC(=O)N1C(=S)NC(=O)/C1=C/c1c(Cl)cccc1Cl	-5.19%
O=C(CN1CCOCC1)Nc1ccc(NC(=O)CN2CCOCC2)c(Cl)c1	-19.4%
COc1ccccc1NC(=O)CSc1n[nH]c(C)n1	-9.46%
CCOc1ccc(OCC(=O)Nc2cc(C)c(Cl)cc2OC)cc1	8.21%
COc1cc(CO)cc(Cl)c1OCc1cccc([N+](=O)[O-])c1	0.353%
CCc1ccccc1NC(=O)Cn1cnc2scc(-c3ccc(OC)cc3)c2c1=O	-10.3%
CC(=O)Nc1ccc(NC(=O)COc2ccccc2C(=O)Nc2cccc(Cl)c2Cl)cc1	-38.7%
C[C@@H]1CN([C@H](C)CO)C(=O)c2c(c3ccccc3n2C)-c2ccccc2CO[C@H]1CN(C)S(=O)(=O)c1ccccc1F	1.72%
COc1ccccc1-n1c(N)cc(=O)nc1SCC(=O)Nc1ccc(Br)cc1	3.88%
O=C(CN(C1CCCCC1)S(=O)(=O)c1ccc(Cl)cc1)Nc1ccccc1C(F)(F)F	3.31%
CCCN(C)C[C@H]1Oc2ncc(C#CCOC)cc2C(=O)N([C@@H](C)CO)C[C@H]1C	6.77%
O=C(COc1ccc2c(=O)c(-c3ccccc3)coc2c1)Nc1ccc(F)cc1	5.8%
C[C@@H]1CN([C@@H](C)CO)C(=O)c2cc(C#CC(C)(C)O)cnc2O[C@H]1CN(C)Cc1cccc(F)c1	-7.7%
CCn1c2ccccc2c2cc(NS(=O)(=O)c3ccccc3[N+](=O)[O-])ccc21	-0.615%
N#Cc1cc2c(nc1SCC(=O)Nc1ccccc1C(F)(F)F)CCCCC2	25.5%
CCn1c(SCC(=O)Nc2ccc3c(c2)OCCO3)nnc1-c1ccncc1	-4.36%
CCCNC(=O)N(C)C[C@H]1Oc2cc(C#CC(C)(C)O)ccc2S(=O)(=O)N([C@H](C)CO)C[C@@H]1C	14.1%
